Inconclusive results are not listed. Calls of active or inactive are those of the source. Rule for the calls: active = hit-call score of the fitted dose curve at least 0.9, where 1 is the maximum; inconclusive = response in the unintended direction; inactive = score below 0.9. Peptide text beside a SMILES is read from it.
Each compound was assayed against Bile acid receptor (Homo sapiens) (UniProt Q96RI1) (assay: OT_FXR_FXRSRC1_0480: Odyssey Thera (OT) 8-hour HEK293T Protein-Complementation Assay for Farnesoid X receptor/SRC-1 Co-activator (AID 2283383)).
Sequence of Bile acid receptor (Homo sapiens) (Q96RI1 whole entry, looked up, the tested form may be a part): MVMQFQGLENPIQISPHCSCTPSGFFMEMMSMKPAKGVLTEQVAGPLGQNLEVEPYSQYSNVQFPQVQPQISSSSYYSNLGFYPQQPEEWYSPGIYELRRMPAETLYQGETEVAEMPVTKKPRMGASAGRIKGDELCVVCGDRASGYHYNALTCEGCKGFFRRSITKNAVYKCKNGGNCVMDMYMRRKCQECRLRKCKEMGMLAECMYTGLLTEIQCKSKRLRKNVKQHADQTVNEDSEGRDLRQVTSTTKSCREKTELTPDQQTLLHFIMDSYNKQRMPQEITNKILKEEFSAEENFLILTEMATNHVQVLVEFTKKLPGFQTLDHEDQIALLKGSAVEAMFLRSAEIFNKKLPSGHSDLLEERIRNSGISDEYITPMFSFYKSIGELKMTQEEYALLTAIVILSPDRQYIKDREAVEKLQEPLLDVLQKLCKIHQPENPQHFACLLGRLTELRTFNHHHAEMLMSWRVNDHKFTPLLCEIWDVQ
Experimental: OT_FXR_FXRSRC1_0480 is a cell-based assay that uses HEK293T, a human kidney cell line, with measurements taken at 8 hours after chemical dosing in a 384-well plate.OT_FXR_FXRSRC1_0480 is one of one assay component(s) measured or calculated from the OT_FXR_FXRSRC1_0480 assay. It is designed to make measurements of protein fragment complementation, a form of binding reporter, as detected with fluorescence intensity signals by Protein-fragment Complementation technology.Data from the assay component OT_FXR_FXRSRC1_0480 was analyzed into 1 assay endpoint. This assay endpoint, OT_FXR_FXRSRC1_0480, was analyzed in the positive analysis fitting direction relative to DMSO as the negative control and baseline of activity. Using a type of binding reporter, measures of receptor for gain-of-signal activity can be used to understand the binding at the pathway-level as they relate to the gene NR1H4. Furthermore, this assay endpoint can be referred to as a primary readout, because the performed assay has only produced 1 assay endpoint. To generalize the intended target to other relatable targets, this assay endpoint is annotated to the nuclear receptor intended target family, where the subfamily is non-steroidal.
Protein-fragment complementation assay, or PCA, is a method for the identification and quantification of protein-protein interactions. In the PCA, the proteins of interest ("bait" and "prey") are each covalently linked to fragments of a third protein (e.g. DHFR, which acts as a "reporter"). Interaction between the bait and the prey proteins brings the fragments of the reporter protein in close proximity to allow them to form a functional reporter protein whose activity can be measured.
In the case of `CCC[Si](OC)(OC)OC`, the outcome was “inactive”.
For `CC(C)(C)NC(=O)[C@H]1CC[C@H]2[C@@H]3CC[C@H]4NC(=O)C=C[C@]4(C)[C@H]3CC[C@]12C`, the outcome was “inactive”.
In the case of `O=C(Nc1ccccc1)c1cc(Cl)ccc1O`, the outcome was “inactive”.
For `Cc1cc(C)n(CO)n1`, the outcome was “inactive”.
`CC(=O)/C=C/C1C(C)=CCCC1(C)C` (configuration not stated) was tested, and the outcome was “inactive”.
In the case of `CCCCC/C=C\C/C=C\CCCCCCCC(=O)O`, the outcome was “inactive”.
`CCCCNC(=S)NCCCC` was tested, and the outcome was “inactive”.
`CCCCCCOc1ccc(N)cc1` was tested, and the outcome was “inactive”.
For `CC(C)=CCCC(C)=CC#N`, the outcome was “inactive”.
`CCN1CN(CC)CN(CC)C1` was tested, and the outcome was “inactive”.
In the case of `CC(CCC(=O)O)(c1ccc(O)cc1)c1ccc(O)cc1`, the outcome was “inactive”.
In the case of `N#Cc1ccc(C(c2ccc(C#N)cc2)n2cncn2)cc1`, the outcome was “inactive”.
In the case of `CCCCC(=O)O`, the outcome was “inactive”.
`CCCCCCCCCCCCCCCCCCOS(=O)(=O)O` was tested, and the outcome was “inactive”.
For `CCC(C)(O)CCCC(C)C` (configuration not stated), the outcome was “inactive”.
`CCOC(=O)C1=NOC(c2ccccc2)(c2ccccc2)C1` was tested, and the outcome was “inactive”.
For `CCOC(=O)c1ccccc1C`, the outcome was “inactive”.
For `COc1ccc(C(=O)c2ccccc2)c(O)c1`, the outcome was “inactive”.
In the case of `O=C(O)C1CCC(C(=O)O)CC1` (configuration not stated), the outcome was “inactive”.
`C=C[Si](OCCOC)(OCCOC)OCCOC` was tested, and the outcome was “inactive”.
In the case of `CCCCNS(=O)(=O)c1ccccc1`, the outcome was “inactive”.
For `O=C(OCc1ccccc1)c1ccc(O)cc1`, the AC50 was 50 µM (active).
For `CC12CCC(CC1)C(C)(C)O2`, the outcome was “inactive”.
`CCC1COC(=O)O1` (configuration not stated) was tested, and the outcome was “inactive”.
For `CC(C)(C)C1CCC(=O)CC1`, the outcome was “inactive”.
With `COC(=O)[C@H](Cc1ccccc1)NC(=O)[C@@H](N)CC(=O)O` (H-Asp-Phe-OMe) the outcome was “inactive”.
In the case of `CCc1occc(=O)c1O`, the outcome was “inactive”.
`CCCCC(CC)COS(=O)(=O)O` (configuration not stated) was tested, and the outcome was “inactive”.
In the case of `Cc1ccc(C)c(OCCCC(C)(C)C(=O)O)c1`, the outcome was “inactive”.
In the case of `Cc1ccc([N+](=O)[O-])cc1N`, the outcome was “inactive”.
In the case of `CCCCCCCCC(CO)CCCCCC` (configuration not stated), the outcome was “inactive”.
For `CCCCC(C=O)CC` (configuration not stated), the outcome was “inactive”.
For `CCCCCCCCCCCCCC(=O)OC(C)C`, the outcome was “inactive”.
In the case of `Nc1ccc(C(=O)O)cc1`, the outcome was “inactive”.
With `C/C=C/C=C/CCCCCCCO` the outcome was “inactive”.
`CCCCCCOC(=O)CCCCC(=O)OCCCCCC` was tested, and the outcome was “inactive”.
With `CCCCc1ccc(Cl)cc1` the outcome was “inactive”.
